Screening results from PubChem.
Most compounds without a hit are left out; they make up all but 11% or so of the library.
Sm TGR inh: blocks Schistosoma mansoni thioredoxin glutathione reductase; Q962Y6; purified TGR, DTNB reduction, TNB absorbance 405 nm; Potency, µM (top dose mostly 114 µM), for inactives: at the top dose activity change, negative = inhibition, actives largely listed as inhibitors; actives 3% (n = 360,000); note: % is set by controls: 0 for no effect and ±100 for the full control effect; nearly all actives have a fitted effect of over 60% in size
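TGR 20 nM + NADPH 100 uM (dispensed conc.), cpd preinc 15 min RT; start with NADPH (500 uM addition) then DTNB (15 mM addition). Kinetic TNB absorbance, 405 nm filter. Four-parameter Hill fit across titration.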
Pf growth 48h: P. falciparum growth inhibition at 48 hours (one generation). actives 5.9% (n = 310,000). Potency, µM (top dose mostly 28.7 µM), for inactives: top-dose activity change, negative = inhibition, hits mostly inhibitors. P. falciparum luciferase growth in erythrocytes, 48 h. AID 504832; note: % is set by controls: 0 for no effect and ±100 for the full control effect
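First compound was added to culture medium, then infected red cells at 0.1% parasitemia and 2% hematocrit (final). After incubation at 37 C under 5% CO2, luciferase detection reagent was dispensed and light output recorded.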
NS1 inh: blocks influenza NS1 protein function; AID 2326; Potency, µM (highest dose often 46.1 µM), inactives show at the highest dose activity, positive = more growth; actives 0.4% (n = 270,000); calls by dose curve; note: actives are rising curves; nearly all actives have a fitted effect of over 50% in size
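In this qHTS, NS1 from influenza A is expressed in budding yeast, where it slows growth. Cells are switched from glucose to 2% galactose medium (pH 6.0, -URA), treated with compound, and growth recovery is read at OD600.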
Pf growth 96h: P. falciparum growth inhibition at 96 hours | P. falciparum luciferase reporter growth, 96 h | Potency, µM (doses to about 28.7 µM), for the others: at the top dose activity change, negative = inhibition, most hits filed as inhibitors | actives 6.9% (n = 320,000) | AID 504834; note: % is set by controls: 0 for no effect and ±100 for the full control effect
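Luminescence readout: decreased luciferase signal marks inhibited growth of reporter-expressing P. falciparum in infected red cells (2% hematocrit, 0.05% parasitemia final), exposed to compound two generations (96 h, 37 C, 5% CO2).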
AMA1 RON2 block: AMA1-RON2 (P. falciparum) interaction inhibition; AlphaScreen AMA1-biotinylated RON2 peptide binding; Potency, µM (highest dose often 58.2 µM), inactives show at the top dose activity change, negative = inhibition, usual class: inhibitors; AID 720542; actives 0.2% (n = 360,000);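 note: 0% = vehicle wells and -100% = peptide control; nearly all actives have a fitted effect of over 45% in size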
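AMA1 (3D7) with his tag at 25 nM final met compounds first, then biotinylated RON2 peptide at 25 nM; detection used donor plus acceptor beads, 10 µg/mL apiece, read by AlphaScreen after 30 min at room temperature.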
* marks the source's active call; other numbers are inactive results; ? = inconclusive; / = no result shown. Unless noted, calls come from the whole dose curve; as a rule, active = well fitted curve in the direction sought with a large enough effect; inconclusive = small, poorly fitted or top-dose-only effect, or another doubt; inactive = no such curve, though single readings can be large; an effect the other way counts as inactive or inconclusive. Potency is the fitted concentration of half-maximal effect.

SMILES	Sm TGR inh	Pf growth 48h	NS1 inh	Pf growth 96h	AMA1 RON2 block
CCN(CC)S(=O)(=O)c1cc(NC(=O)NCCCl)ccc1C	5%	?	-1%	?	9%
CN1c2ccccc2-c2nc3ccccc3n2C1c1cccs1 (centres undefined)	1%	8.3µM*	-68%	1.7µM*	30%
COc1ccc(-c2nc3ccc(N4CCN(C)CC4)cc3c(=O)[nH]2)cc1	7%	?	-2%	52%	2%
Cc1ccc(S(=O)(=O)NCc2cc(=O)n(C)c(=O)n2C)cc1C	5%	24%	25%	47%	19%
COn1c(C)c(C)c2c3nonc3ccc21	20µM*	-25%	-2%	0%	16%
COc1ccccc1-c1nc2ccccc2nc1-c1ccccc1	-5%	?	-18%	16%	1%
CC(Oc1ccc(F)cc1)C(=O)N1CCC(c2nc3ccccc3s2)CC1 (centres undefined)	-2%	/	/	/	/
COc1ccc(CNC(=O)c2ccc(Cn3c(=O)c4cccn4c4cccnc43)cc2)cc1OC	8%	/	/	/	/
COCCCNC(=O)CS(=O)(=O)Cc1nc(-c2ccccc2C)oc1C	50µM*	26%	-12%	?	-1%
Cc1ccc(C(=O)N/C(=C\c2ccco2)C(=O)NCCN2CCOCC2)cc1C	62%	9%	0%	?	4%
COc1ccc(C(CCN2CCCCC2)c2c(O)cc(OC)cc2OC)cc1 (centres undefined)	40µM*	0.66µM*	0%	0.47µM*	-9%
CCN(CC(=O)Nc1ccccc1OC)C(=O)c1ccc(NC(=O)c2cccs2)cc1	0%	7.4µM*	/	?	-18%
CCOc1ccc(NC(=O)c2ccco2)c([N+](=O)[O-])c1	-22%	200%	-2%	0.59µM*	1%
Cc1ccc(NC(NC(=O)c2cccnc2)C(Cl)(Cl)Cl)cc1 (centres undefined)	-10%	-22%	1%	13µM*	0%
CC1(C)CC(=O)C2=C(C1)NC(SCC(N)=O)=C(C#N)C21CCCCC1	5%	?	4%	0.17µM*	2%
COc1ccccc1NC(=O)N(CCCN1CCOCC1)Cc1cc2cc3c(cc2[nH]c1=O)OCO3	4%	-14%	-10%	8.3µM*	4%
CCOC(=O)c1c(NC(=O)COC(=O)c2cnccn2)sc(C(=O)NC)c1C	0%	5%	/	47%	-11%
CCCCS/C(=C(/C#N)C(N)=O)c1cc2c([nH]1)CCCC2	10µM*	2.9µM*	-84%	/	?
Cc1nn(-c2ccccc2)c2c1C(c1ccc(Cl)cc1)N(c1ccccc1)C(=O)N2 (centres undefined)	-9%	13µM*	4%	13µM*	-3%
Cc1ccc2nc(C)cc(Nc3ccc([N+](=O)[O-])cc3)c2c1	3%	0.74µM*	/	?	12%
O=C(NCCOc1ccccc1F)C1CCC(=O)N(CCc2cccc(F)c2)C1 (centres undefined)	-14%	?	-25%	15µM*	4%
O=C(O)c1ccccc1-c1c2cc(Br)c(=O)cc-2oc2[c]([Hg])c(O)c(Br)cc12	/	?	/	6.4µM*	/
CCC(=O)Nc1ccc(NCc2ccc(-c3ccccc3)cc2)cc1	-2%	-1%	-12%	?	-4%
Cc1c(Br)c([N+](=O)[O-])nn1CC(=O)NC1CCCCCC1	-3%	-12%	12%	1.5µM*	-3%
O=C(NCc1ccccc1CN1CCCC1)c1ccc(Cl)c(N2CCCC2=O)c1	-24%	?	/	?	-9%
SMILES	Sm TGR inh	Pf growth 48h	NS1 inh	Pf growth 96h	AMA1 RON2 block
Cc1ccc2c(CC(=O)NNC(=O)c3ccccc3O)coc2c1	-15%	2%	/	?	80%
O=C(Nc1cc(S(=O)(=O)N2CCOCC2)ccc1N1CCOCC1)C1CCCO1 (centres undefined)	13%	4%	-2%	-17%	-8%
N#CC1=C(N)Oc2c(ccc3cccnc23)C1c1ccccc1 (centres undefined)	40µM*	13µM*	-4%	?	64%
CCN(CC)CCOC(=O)c1ccc(NC(=O)C(C)NC(=O)C23CC4CC(CC(C4)C2)C3)cc1 (centres undefined)	-2%	-26%	5%	12µM*	-3%
COCCNC(=O)c1ccc2c(=O)n(Cc3ccco3)c(SCC(=O)Nc3ccc(OC)cc3OC)nc2c1	-4%	?	0%	?	-1%
O=C(Nc1ccc2nc(-c3cccnc3)[nH]c2c1)C12CC3CC(CC(C3)C1)C2	-12%	12µM*	3%	-26%	-5%
Cc1ccc(NC(=O)C2CCCN(c3ncnc4c3nc3n4CCCCC3)C2)nc1 (centres undefined)	-1%	?	-47%	1%	0%
COC(=O)/C(C#N)=C/N(C)C	-2%	2.3µM*	-5%	46%	5%
CC1=C(/C=C/C(C)=C/C=C/C(C)=C/C(=O)O)C(C)(C)CCC1	35µM*	?	3%	21%	12%
O=C(CSC1=NS(=O)(=O)c2cc(Cl)ccc2N1)Nc1ccccc1C(F)(F)F	6%	-9%	/	1%	-13%
O=C(CCCc1nc(-c2ccc(Cl)cc2)no1)NC1CCCC1	-6%	-20%	-16%	4.7µM*	-2%
Cc1ccc2c(c1)N(CC(=O)Nc1ccccc1C(F)(F)F)C(=O)c1cccnc1O2	-1%	/	/	/	/
CCN(CC)S(=O)(=O)c1ccc2c(c1)c(=O)c(C(=O)N1CCN(c3ccccn3)CC1)cn2C	-1%	-7%	-6%	0.52µM*	11%
Oc1ccc(Cl)cc1CNn1cnnc1	9%	19%	3%	-19%	12%
CC1CCN(C(=O)c2cccc(NC(=O)c3nsc4ccccc34)c2)CC1	0%	/	/	/	/
COc1cc(Br)cc(/C=C/c2ccc3cccc(O)c3n2)c1OC	-3%	?	8%	-6%	106%
Oc1ccc(Cl)cc1CNCc1ccc(F)cc1	-7%	5.2µM*	/	5.2µM*	13%
O=C(COC(=O)c1ccc([N+](=O)[O-])o1)Nc1cccc2ccccc12	14µM*	-2%	5%	16%	-5%
Cc1ccc(CNC(=O)C2CC3Cn4c(nc5cc(Cl)c(Cl)cc54)C3N2C)o1 (centres undefined)	45µM*	-13%	-3%	0%	-4%
